Laboratory results from ChEMBL document CHEMBL4513216, “Probing the Open Global Health Chemical Diversity Library for Multistage-Active Starting Points for Next-Generation Antimalarials” (ACS Infect Dis, 2020).
Hit rate of the full screen: of about 69,000 compounds, about 8,600 (12%) showed an effect of 50% or more. What follows is part of a selection rich in strong results, with near analogues and random picks from the rest.

system: Plasmodium berghei; test: Screen against P. berghei liver stage (PbLuc), transformed with Luciferase, at 10uM; assay type: functional, HepG2; details: tested at 10 uM

Row | Structure (SMILES) | INHIBITION [%]
1 | CN(C)c1cc(C(=O)N2CCCCC2Cn2cccn2)ccn1 (stereo unspecified) | 17.5
2 | CN(C)C(CNC(=O)NCCS(C)(=O)=O)c1ccco1 (stereo unspecified) | -18.3
3 | CCOc1ccc([C@@H]2N[C@H](c3nccs3)Cc3ccsc32)cc1OC | 69.25
4 | Cc1nc(CN2CCCC(N(C)Cc3c(C)noc3C)C2)no1 (stereo unspecified) | 58
5 | Nc1cc2c(nn1)CCN(C(=O)CC1CCCCC1)C2 | 50.3
6 | O=C1[C@H]2CN(S(=O)(=O)C3CC3)C[C@H]2CN1CC1CC1 | 3.69
7 | COCCn1cnc2ccc(NC(=O)c3ccccn3)cc2c1=O | 19.4
8 | COc1cccc(OC)c1C(=O)NCC(c1cccn1C)N1CCCC1 (stereo unspecified) | 30
9 | CC(C)c1n[nH]c(C(=O)Nc2ccccn2)c1Br | 67.4
10 | Cn1c(=O)oc2cc(Nc3nccnc3C#N)ccc21 | 36.5
11 | O=C(CN1CCC[C@H]1C(=O)O)NCCOc1cccc(Cl)c1 | 16.1
12 | Cc1cc(C)c2c(OCC(=O)N(C)CC(=O)NC(C)C)nn(C)c2n1 | -0.275
13 | CN1CCN(CC2(O)CCCN(C(=O)Cc3cccc(O)c3)CC2)CC1 (stereo unspecified) | -2.09
14 | CO[C@@H]1CO[C@@]2(CCCN(Cc3nc(C)cs3)C2)C1 | 65.7
15 | Cc1c(NC(=O)c2noc3c2CCCC3)cnn1C | 10
16 | CCCNC(=O)c1sccc1N(C)S(=O)(=O)c1ccc(Cl)cc1 | 23.7
17 | COc1coc(C(=O)Nc2nc(C)cs2)cc1=O | 5.03
18 | Cc1ccc(C(=O)NCc2ccc(N(C)C)cc2)cn1 | 32
19 | OCc1cc2ccccc2nc1N1CCCCC1 | 53.1
20 | CCN1CC2(CC1=O)CN(C(=O)C(C)C)CCN(S(C)(=O)=O)C2 (stereo unspecified) | 46.7
21 | COc1ccc(C2CCCN2C(=O)c2cc(C(C)C)on2)cc1 (stereo unspecified) | -75.1
22 | CS(=O)(=O)NCc1cc(-c2cc(F)cc(F)c2)nc(N2CCOCC2)n1 | -4.82
23 | CC(C)OCCCNC(=O)C1CCCN(c2ccc3nncn3n2)C1 (stereo unspecified) | 32.3

Row | Structure (SMILES) | INHIBITION [%]
24 | CCC1CN(C(=O)c2ncccc2O)CCC(=O)N1Cc1ccccc1 (stereo unspecified) | 7.43
25 | O=C(c1cc(-c2ccco2)cs1)N1CCCC1 | -12.2
26 | Cc1ccc(CN2CC[C@H]3OCC[C@@]3(COCC(=O)N(C)C)C2)s1 | 54.8
27 | Cc1nc(CN(C)S(=O)(=O)c2ccccc2C(F)(F)F)no1 | 11.3
28 | CCS(=O)(=O)N1CCC2(CC1)CC(Oc1ccccn1)CO2 (stereo unspecified) | 0.547
29 | CCOc1ccc(C(=O)Nc2c(C)nc3ccccn3c2=O)cc1 | 56.5
30 | Cc1nc(C)n(CC2CCCN2Cc2coc(-c3cccs3)n2)n1 (stereo unspecified) | 22.6
31 | CCCN1CCCC2(CCN(Cc3cncn3C3CCCCC3)C2)C1=O (stereo unspecified) | -21.5
32 | CC(C)CC(=O)NCCn1nc(C2CCNC2)c2cccnc21 (stereo unspecified) | 44.8
33 | NC(=O)NC(CC(=O)N1CCc2sccc2C1)c1cccc(Br)c1 (stereo unspecified) | 14.9
34 | O=C(Nc1ccc(-n2cccn2)cc1)N1C[C@H](O)[C@@H](N2CCOCC2)C1 | 44.3
35 | CN(Cc1cnn(C)c1)CC(O)c1ccc2c(c1)OCO2 (stereo unspecified) | 46.6
36 | Cc1cnn(CC2CCCN2Cc2noc(C)n2)c1 (stereo unspecified) | 9.14
37 | CCn1ccnc1CN1CCN(Cc2cccc(C#N)c2)CC1 | 68.8
38 | CCC(Nc1ccc(Oc2ccc(C#N)cc2OC)cc1)C(N)=O (stereo unspecified) | 73.1
39 | COc1ncccc1CN1Cc2nnn(C)c2C(COCC2CC2)C1 (stereo unspecified) | 28.4
40 | CCN(CC)[C@@H]1CN(Cc2nccn2C)[C@@H]2CCCO[C@H]12 | 20.1
41 | CSc1ccc(NC(=O)Cn2cc(NC(C)=O)cn2)cc1 | 33.7
42 | Cc1cccc(OCCCNC(=O)Cn2ccc(C)cc2=O)c1 | -12.9
43 | Cc1nn(C)c2nc(N3CCC(C(O)c4nccn4C)CC3)sc12 (stereo unspecified) | 12.8
44 | COCCC(=O)N1CCC2(COCc3c(C)nc(NCC4CC4)nc32)C1 (stereo unspecified) | 33
45 | Cc1nnc(NCc2ccccc2S(=O)(=O)N(C)C)c(C#N)c1C | 15.92
46 | O=C1CCC2(CCCN(c3ncc(F)cn3)CC2)N1CC1CC1 (stereo unspecified) | -57.6

Row | Structure (SMILES) | INHIBITION [%]
47 | CC(C)(C)n1ncc2c1CCCC2NCc1cccc2c1OCO2 (stereo unspecified) | 20.2
48 | CC(C)N(Cc1ccccn1)Cc1nc2c(cnn2C)c(=O)[nH]1 | 25.65
49 | COc1ccnc(N2CCN(CC(O)CN3CCOCC3)CC2)n1 (stereo unspecified) | 4.52
50 | Cn1ncc(NCc2cccc(OCC(F)(F)F)c2)c(Cl)c1=O | 99.6
51 | CC1(Cc2ccc(Cl)cc2)Cc2cc(CCC(=O)O)ccc2O1 (stereo unspecified) | -29.4
52 | CCc1cc(N[C@@H]2CC[C@@H](N)C2)n2nc(C)c(C)c2n1 | -42.8
53 | COc1ccccc1-c1ccc(C2CCCN(C(C)=O)C2)nc1 (stereo unspecified) | 19.4
54 | Cc1ccsc1CN(C)Cn1nccc1-c1cccnc1 | 5.79
55 | CCc1nc(CSCc2csc(CS(C)(=O)=O)n2)cs1 | -29.2
56 | CS(=O)(=O)N1CCO[C@@H]2CN(Cc3ccncc3)C[C@@H]2C1 | 18.5
57 | O=C(c1cscn1)N1C[C@H]2CCCC(OCc3cccnc3)[C@H]2C1 (stereo partly specified) | 4.2
58 | CN1CC2(CCN(C(=O)CCc3nc4cccnc4n3C)C2)OC1=O (stereo unspecified) | -19.1
59 | Cc1nc(COCC2CN(C(=O)N(C)C)Cc3nccn3C2)cs1 (stereo unspecified) | 45.4
60 | Cc1ccc(CN2CC[C@H]3O[C@@H](C(=O)N4CCCO4)CC[C@H]32)s1 | 66.9
61 | CC(C)C(=O)N1CCC2(CCN2CC2CC2)C1 (stereo unspecified) | 8.85
62 | CSC1(CNC(=O)NC(C)c2ccc(F)cc2)CCOCC1 (stereo unspecified) | 16.5
63 | O=C(NCCOCC(F)(F)F)c1ccc(-c2ccccc2)[nH]c1=O | 14.4
64 | CNc1cncc(C2CCCN2Cc2ccccn2)n1 (stereo unspecified) | 35.8
65 | CCNc1c(NC(=O)C(C)(C)C)c(=O)oc2ccccc12 | -3.83
66 | Nc1nccc(N2CCNC(C(=O)NCc3ccccn3)C2)n1 (stereo unspecified) | 52.6
67 | CCc1nccn1C1CCCN(C(=O)c2csc(C3CC3)n2)C1 (stereo unspecified) | -4.16
68 | CC(C)(C)c1nc(CNc2cc3c(cc2Cl)NC(=O)CO3)no1 | 5.91
69 | CNC(=O)C1CN(Cc2cc(C)on2)CCN(C(C)=O)C1 (stereo unspecified) | -21.6

Row | Structure (SMILES) | INHIBITION [%]
70 | CC(C)CN1CC2(CCN(C(=O)c3cn4cccnc4n3)CC2)CC1=O | -13.6
71 | NC(=O)CN1CCC(c2noc3cc(F)ccc23)CC1 | 18.7
72 | c1ccc(-n2ccc(CN3CCCC3Cn3cccn3)n2)cc1 (stereo unspecified) | 36.4
73 | Cc1ccc(CN2CCCC3(COCCN(Cc4c[nH]nn4)C3)C2)o1 (stereo unspecified) | 30.5
74 | CC(CC#N)N(C)Cc1ccccc1Cl (stereo unspecified) | 38.5
75 | CC(C)CC(C#N)NC(=O)CCNC(=O)C(C)(C)C (stereo unspecified) | 55.5
76 | Cc1ccc2nc(CN3CCC(O)(Cn4ccnc4)CC3)cc(O)c2c1 | 43.4
77 | O=C(CN1CC(c2nc(Cc3ccccc3)no2)C1)NCC1CCCO1 (stereo unspecified) | 2.55
78 | O=C1CC(c2ccccc2)C2(CCN(CC3CC3)CC2)N1 (stereo unspecified) | 31.2
79 | O=C(c1cnccn1)N1C[C@@H](OCc2cccnc2)[C@H]2OCCC[C@H]21 | 14.6
80 | O=C(c1cn(CC(=O)N2CCc3[nH]cnc3C2)c2ccccc12)C1CC1 | 12.6
81 | COc1ccc(C(=O)N(c2ccc(OC)c(F)c2)C(C)C)cn1 | 75.2
82 | CC(C)(C(=O)NCC1CCN(Cc2cccnc2)C1)c1ccccc1 (stereo unspecified) | 6.66
83 | CCOCC(O)CN1CCN(C(=O)c2ccc3c(c2)COC3)CC1 (stereo unspecified) | 29.7
84 | CCSc1cncc(NCc2ccc(N3CCNC(=O)C3)cc2)n1 | 82.2
85 | Cc1nnc([C@H]2C[C@@H]3CCN(Cc4ccc(C)o4)C[C@H]3O2)[nH]1 | 31.7
86 | CCCc1nc(N2CCC(C)CC2)c2c(n1)c(C)nn2CC | 12.3
87 | CN1CCOCC2(CCCN(C(=O)c3ccc(-n4cccc4)cc3)C2)C1 (stereo unspecified) | 50.9
88 | Cn1nnc2c(N3CC(C(=O)NCc4cccs4)C3)ncnc21 | -37.2
89 | CCc1cc(O)nc(C2CCCN2C(=O)COC)n1 (stereo unspecified) | 30.8
90 | Cn1cnnc1CCC(=O)N1CCCC(OCc2cccnc2)C1 (stereo unspecified) | 51
91 | Cc1cc(-c2cnn(CCNC(=O)c3cnn(C)c3)c2C2CC2)on1 | 10
92 | CNC(=O)CS(=O)(=O)Cc1cc(Cl)c2c(c1)OCCCO2 | 6.14

Row | Structure (SMILES) | INHIBITION [%]
93 | Cc1noc([C@@H]2CCO[C@@H]3CCN(Cc4ccc(C)s4)C[C@@H]32)n1 | 53.2
94 | c1cncc(N2CCOC3(CCCN(c4nncs4)C3)C2)c1 (stereo unspecified) | 26.3
95 | O=C1CC(c2ccncc2)C2(CCN(C(=O)NC3CC3)CC2)N1 (stereo unspecified) | 33.4
96 | CN(Cc1ccccc1)CC(O)Cn1cnc2cc(F)ccc2c1=O (stereo unspecified) | -8.7
97 | Cn1cc(C2CC(=O)NC23CCN(C(=O)C2CC=CC2)CC3)cn1 (stereo unspecified) | -61.6
98 | Cc1nn(C)c(N2CCOCC2)c1CNC1CCC(O)CC1 (stereo unspecified) | 9.14
99 | CCOCCC(=O)N1CCN(CC(C)O)CC1 (stereo unspecified) | 29.4
100 | COc1ccc(CN2CCO[C@@H]3C[C@@H](C(=O)NC(C)C)C[C@H]32)cc1 | 26.5
101 | CN(Cc1nccn1C)C1CCCN(CCCc2ccccc2)C1 (stereo unspecified) | 43.7
102 | Cn1ncc(NCc2cccc(COC(C)(C)C)c2)c(Cl)c1=O | 80.6
103 | Cc1cc(-c2cnc(NCc3cccnc3)nc2C(C)C)on1 | 69.4
104 | COc1cc2[nH]c(C(=O)O)cc2c(OC)c1C | -13.1
105 | c1cncc(-c2noc(C3CN(Cc4cccs4)C3)n2)c1 | 22.2
106 | CN1CC(=O)N(c2ccccc2)CC12CCN(Cc1cccnc1)C2 (stereo unspecified) | 8.47
107 | CC1c2ncc(Cn3cncn3)n2CCN1C(=O)c1ccsc1 (stereo unspecified) | 52
108 | NC(=O)C1CCN(C(=O)NC2CCc3cc(F)ccc32)CC1 (stereo unspecified) | 17
109 | CN(C)Cc1ccnc(C2CN(CCc3ccccc3)CCO2)n1 (stereo unspecified) | 17.4
110 | Cc1ccc(C(=O)N2CCCCC2c2[nH]ncc2S(C)(=O)=O)s1 (stereo unspecified) | 36.7
111 | Cc1cc(C)c(CNC(=O)N2CCCC2c2cccc(F)c2)c(=O)[nH]1 (stereo unspecified) | 27.8
